AmpC inh detg: qHTS Inhibitors of AmpC Beta-Lactamase (assay with detergent); P00811; AmpC hydrolysis of nitrocefin, absorbance 480 nm, 0.01% Triton; Potency, µM (series often up to 114 µM), hits mostly inhibitors; 370,000 compounds, 0.041% hits; also: nearly all actives have a fitted effect of over 25% in size
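AmpC (5.3 nM in the dispensed reagent) in 20 mM phosphate pH 7.0 with 0.01% (detergent screen) or 0.0001% Triton X-100 was preincubated with compounds for 15 min at room temperature. Nitrocefin was then added from an 800 uM solution, and hydrolysis was followed at 480 nm.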
AMA1 RON2 block: qHTS for Inhibitors of AMA1-RON; Towards Development of Antimalarial Drug Lead: Primary Screen; Plasmodium falciparum AMA1 (3D7) - RON2 peptide interaction; AlphaScreen AMA1-biotinylated RON2 peptide binding; Potency, µM (series often up to 58.2 µM), actives largely listed as inhibitors; 360,000 compounds, 0.2% hits; AID 720542, 2013; also: nearly all actives have a fitted effect of over 45% in size
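AMA1 (3D7) with his tag at 25 nM final met compounds first, then biotinylated RON2 peptide at 25 nM; detection used donor plus acceptor beads, 10 µg/mL apiece, read by AlphaScreen after 30 min at room temperature.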
Giardia FBPA inh-1: qHTS Assay for Inhibitors of Fructose-1,6-bisphosphate Aldolase from Giardia Lamblia; purified Giardia FBPA; AID 2451, 2010; 290,000 compounds, 0.71% hits; Potency, µM (titrated, usually from 59.6 µM), actives largely listed as inhibitors; A8B2U2; also: nearly all actives have a fitted effect of over 55% in size
Target sequence (A8B2U2 whole entry, looked up): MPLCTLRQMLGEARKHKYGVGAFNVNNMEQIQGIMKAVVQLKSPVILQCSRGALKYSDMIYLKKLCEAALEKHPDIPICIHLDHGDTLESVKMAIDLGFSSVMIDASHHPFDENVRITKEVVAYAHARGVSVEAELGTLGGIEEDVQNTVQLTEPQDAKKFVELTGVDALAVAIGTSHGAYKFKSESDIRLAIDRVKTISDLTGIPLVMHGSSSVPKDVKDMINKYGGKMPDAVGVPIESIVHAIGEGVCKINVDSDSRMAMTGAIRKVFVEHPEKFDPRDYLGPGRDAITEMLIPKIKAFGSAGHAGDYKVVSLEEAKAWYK
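40 nM FBPA preincubated 10 min at RT with compound (up to 57.5 uM final), then substrate plus GAPDH/TPI/NAD/arsenate coupling and diaphorase/resazurin added. Fluorescence read after 20 min at RT, 525/598 nm.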
AmpC no deterg: qHTS Inhibitors of AmpC Beta-Lactamase (assay without detergent); 330,000 compounds, 0.52% hits; P00811; Potency, µM (titrated, usually from 57.1 µM), actives largely listed as inhibitors; AmpC nitrocefin hydrolysis, absorbance 480 nm, 0.0001% Triton; also: nearly all actives have a fitted effect of over 20% in size
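20 mM phosphate pH 7.0 + 0.01% (detergent screen) or 0.0001% Triton X-100; 5.3 nM AmpC reagent; cpd preinc 15 min RT; nitrocefin (800 uM stock) to start; A480 q20 s × 4 min; Activity was normalised to no-enzyme and no-compound control wells.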
Giardia growth: qHTS Assay for Inhibitors of Fructose-1,6-bisphosphate Aldolase from Giardia Lamblia: Giardia lamblia growth inhibition. AID 2785, 2010. shares compounds with Giardia FBPA inh-1. 1,500 compounds, 5% hits. Potency, µM (titrated, usually from 57.5 µM), actives largely listed as inhibitors. Giardia lamblia trophozoite growth inhibition;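 also: trophozoites exposed to compound for 48 h at 37 °C; nearly all actives have a fitted effect of over 70% in size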
Mammal cell tox: qHTS Assay for Inhibitors of Fructose-1,6-bisphosphate Aldolase from Giardia Lamblia: Mammalian cellular toxicity. shares compounds with Giardia FBPA inh-1. mammalian cell viability counter-screen, qHTS. Potency, µM (titrated, usually from 57.5 µM), usual class: inhibitors. 1,500 compounds, 4% hits. AID 2786, 2010;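 also: Chinese hamster ovary cells used as mammalian cytotoxicity surrogate; viability measured as cellular ATP by luminescence; compound exposure lasted 48 h before reading; nearly all actives have a fitted effect of over 60% in size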
Giardia FBPA inh-2: qHTS Assay for Inhibitors of Fructose-1,6-bisphosphate Aldolase from Giardia Lamblia: Primary screen confirmation; purified Giardia aldolase enzyme activity, qHTS; Potency, µM (titrated, usually from 57.5 µM), most hits filed as inhibitors; shares compounds with Giardia FBPA inh-1; 1,500 compounds, 5% hits; also: nearly all actives have a fitted effect of over 45% in size
Rabbit FBPA inh: qHTS Assay for Inhibitors of Fructose-1,6-bisphosphate Aldolase from Giardia Lamblia: Rabbit FBPA Selectivity; shares compounds with Giardia FBPA inh-1; Rabbit muscle FBPA enzyme inhibition, selectivity counter-screen; Potency, µM (titrated, usually from 57.5 µM), most hits filed as inhibitors; 1,500 compounds, 4% hits; AID 2794, 2010; also: nearly all actives have a fitted effect of over 60% in size
Target sequence (P00883 whole entry, looked up): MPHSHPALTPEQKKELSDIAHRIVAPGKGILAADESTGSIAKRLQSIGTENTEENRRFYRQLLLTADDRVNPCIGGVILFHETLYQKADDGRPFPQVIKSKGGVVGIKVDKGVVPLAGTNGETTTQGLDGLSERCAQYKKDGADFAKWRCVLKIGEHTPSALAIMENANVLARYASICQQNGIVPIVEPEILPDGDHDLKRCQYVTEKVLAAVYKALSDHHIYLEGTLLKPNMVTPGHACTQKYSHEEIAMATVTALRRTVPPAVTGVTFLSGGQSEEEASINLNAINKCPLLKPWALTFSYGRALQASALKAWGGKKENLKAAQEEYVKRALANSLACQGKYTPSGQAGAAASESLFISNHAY
GAPDH coupling: qHTS Assay for Inhibitors of Fructose-1,6-bisphosphate Aldolase from Giardia Lamblia: Coupling assay counterscreen confirmation. shares compounds with Giardia FBPA inh-1. GAPDH coupling enzyme counterscreen, biochemical, qHTS. 1,500 compounds, 6% hits. Potency, µM (series often up to 57.5 µM), most hits filed as inhibitors; also: nearly all actives have a fitted effect of over 55% in size
Numbers stand for hits; . = inactive; ? = inconclusive; / = no result shown; [ ] = dose if it differs, or a comment. Compounds with a hit are over-represented: about 1.1% of the library has one in this group of screens. Calls follow the shape of the dose curve; as a rule, active = well fitted curve in the direction sought with a large enough effect; inconclusive = small, poorly fitted or top-dose-only effect, or another doubt; inactive = no such curve, though single readings can be large; an effect the other way counts as inactive or inconclusive.

SMILES	AmpC inh detg	AMA1 RON2 block	Giardia FBPA inh-1	AmpC no deterg	Giardia growth	Mammal cell tox	Giardia FBPA inh-2	Rabbit FBPA inh	GAPDH coupling
CNC(=S)N/N=C/c1ccc(-c2ccc(C(=O)O)cc2)o1	.	.	18µM	.	.[10.4 µM]	.	.	.	.
CC1CCN(c2ccc(/C=N/n3nnnc3N)cc2[N+](=O)[O-])CC1	.	?	.	.	/	/	/	/	/
COC(=O)C1=C(C)[C@@H](O)[C@@H](C)[C@H](c2c(OC)c(OC)c(C)c(OC)c2OC)O1	/	/	.[12.9 µM]	/	/	/	/	/	/
Cc1cc(C)c2oc(-c3ccc(Cl)c(NC(=O)c4cccs4)c3)nc2c1	.	/	/	/	/	/	/	/	/
Cc1ccc(OCCOCCN2CCN(C)CC2)c(C(C)(C)C)c1	.	?	12.6µM	.	.	.	.	.	.
COc1ccc(-n2c(Cc3cccn3C)nnc2SCC(=O)N2CCOCC2)cc1	?	.	.	.	/	/	/	/	/
CCOc1ccc(Cl)cc1-c1cc(C(=O)Nc2ccc(C(C)C)cc2)[nH]n1	/	.	/	/	/	/	/	/	/
COc1cc(/C=N/NC(=O)c2ccncc2)ccc1OC(C)=O	?	.	.	.	/	/	/	/	/
c1ccc2c3c(cc(N4CCOCC4)c2c1)OC1(N2CCOCC2)CCCCC1O3 (centres undefined)	.	.	0.561µM	.	?	.	7.08µM	?	25.1µM
CC(=O)Nc1sc(C)c(C)c1C(=O)OCC(=O)N(CCC#N)c1cc(C)cc(C)c1	.	.	/	.	/	/	/	/	/
O=C(Nc1ncn[nH]1)c1ccccc1O	.	.	19.9µM	.	?	.	.	.	.
Cc1ccc(NC(=O)CSc2nc3nc(C)c(Br)cc3[nH]2)cc1F	.	.	18µM	.	?	.	.	.	.
COc1ccc(CCNC(=O)CSc2nnc(-c3ccco3)c(-c3ccco3)n2)cc1OC	?	/	13µM	.	.	.	.	.	.
CC(C)[C@H](NC(=O)c1ccccc1)C(=O)OCC(=O)Nc1sccc1C(N)=O	/	.	/	.	/	/	/	/	/
CCOc1cc(OCC)cc(C(=O)NC(=S)Nc2cccc(C(F)(F)F)c2)c1	.	.	.	.	/	/	/	/	/
CCN(C(=O)Cc1c(C(=O)O)n(C)c2ccccc12)c1cccc(C)c1	.	.	.	.	/	/	/	/	/
COc1cc(/C=N\Nc2nncn2N)ccc1OC(C)=O	.	.	25.1µM	.	.	.	?	?	?
COC(=O)c1sc(NC(=S)NC(=O)c2cccc(Br)c2)nc1C	?	.	11.2µM	.	.	.	.	.	.
CC1=NN(c2nc3ccccc3[nH]2)C(=O)/C1=C/N(C)C	.	.	16µM	.	40µM	4.5µM	.	.	.
CC(=O)/C(=N\Nc1ccccc1)Sc1nncn1C	.	.	3.54µM	.	.[10.4 µM]	.	.	.	.
COc1cc(C(=O)O/N=C2/C=C(C)C(=O)C=C2C)cc(OC)c1OC	?	.	6.29µM	.	.[10.4 µM]	.	14.1µM	6.31µM	3.16µM
Cc1ccc(N2C(=O)CC(Sc3ncn[nH]3)C2=O)cc1C (centres undefined)	.	.	18µM	.	.	.	.	.	.
Nc1ncnc(Sc2ncccn2)c1[N+](=O)[O-]	.	.	17.7µM	.[2.29 µM]	.[10.4 µM]	?	.	.	.
O=C(COc1ccc(F)cc1)NCCc1nc2ccccc2[nH]1	.	/	/	/	/	/	/	/	/
CCCC1CC(C)(/C(C)=N\NC(N)=S)OC1=O (centres undefined)	.	.	.	.	/	/	/	/	/
SMILES	AmpC inh detg	AMA1 RON2 block	Giardia FBPA inh-1	AmpC no deterg	Giardia growth	Mammal cell tox	Giardia FBPA inh-2	Rabbit FBPA inh	GAPDH coupling
Cc1ccc(NC(=O)CSc2nc3ncccc3[nH]2)cc1F	.	/	/	/	/	/	/	/	/
COc1ccc(COCC(O)CN2CCCC(C(F)(F)F)C2)cc1 (centres undefined)	.	/	11µM	.	.	.	.	.	.
COc1ccc(OC)c(NC(=O)Cn2cnc3onc(-c4ccc(Cl)cc4)c3c2=O)c1	.	/	/	/	/	/	/	/	/
C=CCNC(=S)NNc1nc2sc3c(c2c(=O)[nH]1)CC(C)(C)OC3	.	.	1.3µM	.	?	.	.	.	.
CC(C)OCCCNC(=O)CCCn1c(SCC(=O)c2ccc(F)cc2)nc2c(sc3ccccc32)c1=O	.	/	/	/	/	/	/	/	/
Clc1cccc(CNc2ncnc3c2nc2n3CCCC2)c1	.	/	/	/	/	/	/	/	/
COc1ccc(C)cc1N(C(=O)c1ccco1)C(C(=O)NC1CCCC1)c1ccc(N2CCOCC2)cc1 (centres undefined)	.	.	/	.	/	/	/	/	/
CN(C)c1ncc2nc(-c3ccc(Cl)cc3)c(=O)n(-c3ccccc3)c2n1	/	/	.	/	/	/	/	/	/
O=C(NC(=S)Nc1nc2ccccc2s1)c1ccco1	.	.	5µM	.	7.94µM	?	.	.	.
CC(=O)c1ccc(NC(=O)CNCc2cccs2)cc1	.	.	?	.	/	/	/	/	/
COC(=O)c1ccc(C(=O)OC)c(NC(=O)CSc2cccc[n+]2[O-])c1	.	.	11.2µM	.	.	?	.	.	.
Cc1ccnc2nc(C(=O)Nc3nc(-c4ccccn4)cs3)nn12	.	.	15.8µM	.	?	.	.	.	.
COc1ccc(C(=O)NC(=S)N2CCNC(=O)C2)cc1Br	.	.	18µM	.	.	.	.	.	.
COCc1cc(=O)[nH]c(-c2csc(C)n2)n1	.	.	4.5µM	.	.	.	.	.	.
COc1ccc(Cl)cc1NC(=O)CSc1nnc(C)n2c1cc1occc12	.	/	/	/	/	/	/	/	/
CCOC(=O)c1cc(OC(=O)Cc2ccc(OC)c(S(=O)(=O)N3CCOCC3)c2)cc(C(=O)OCC)c1	/	.	/	/	/	/	/	/	/
COc1ccc(CCn2c(NN)nc3c2c(=O)[nH]c(=O)n3C)cc1	.	.	5µM	.	.[10.4 µM]	.	32µM	?	25µM
CCCCn1nnnc1C1(C)CCC(=O)N1CCc1ccc(OC)c(OC)c1 (centres undefined)	/	.	/	/	/	/	/	/	/
COc1ccc(N2CCN(CC(O)COCc3ccccc3)CC2)cc1 (centres undefined)	.	.	.	.	/	/	/	/	/
CCc1cc(C(=O)NNC(=S)NC2CCCCC2)cs1	.	.	/	?	/	/	/	/	/
COCC(=O)N/N=C/c1c(C)[nH]n(-c2ccccc2)c1=O	.	.	7.1µM	.	.	.	.	.	.
Cc1ccc(CN2CCC(N3CC(C)OC(C)C3)CC2)cc1 (centres undefined)	.	.	15.8µM	.	?	.	.	.	.
Brc1ccccc1CN1CCN(Cc2c[nH]c3ccccc23)CC1	/	.	/	/	/	/	/	/	/
CCn1nc(C)c(CCN(C)C(=O)Nc2cc(Cl)c(OC)cc2OC)c1C	.	/	/	/	/	/	/	/	/
